Results as given in PubChem BioAssay (Tox21).
Where “and” joins values, the source holds several entries; their conditions need not be identical. Identical values can stand only once. Records with an inconclusive call do not appear. Entries that show only a call come without a potency. Calls of active or inactive are those of the source. Unless noted, calls come from the whole dose curve; as a rule, active = well fitted curve in the direction sought with a large enough effect in the repeat runs; inconclusive = weak or mixed curves; inactive = no such curve, though single readings can be large; an effect the other way counts as inactive or inconclusive.

Tests used:
[1] = qHTS assay for small molecule agonists of the p53 signaling pathway (AID 651631; calls by dose curve; note: nearly all actives have a fitted effect of over 15% in size)
Summary of the method: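 Stably transfected HCT-116 cells (beta-lactamase behind p53 response elements) get compounds after a 5 h settling period; 16 h later at 37 °C, FRET substrate is loaded and fluorescence read after 2 h.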

[2] = qHTS assay for small molecules that induce genotoxicity in human embryonic kidney cells expressing luciferase-tagged ATAD5 (AID 651632); note: nearly all actives have a fitted effect of over 15% in size; note: potency is the fitted concentration of half-maximal effect
Summary of the method: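 A rise in luciferase signal from ATAD5-tagged HEK293T cells marks genetic stress. Cells were exposed to compounds for 16 hr at 37C, 5% CO2, then luciferase was quantified after a 30 min room-temperature incubation with Amplite.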

[3] = qHTS assay for small molecule agonists of the p53 signaling pathway - cell viability (AID 651633; calls by dose curve;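 note: p53RE-bla HCT reporter cells with a stable beta-lactamase p53 reporter; series mostly up to about 83 µM; nearly all actives have a fitted effect of over 30% in size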)
Summary of the method: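 p53RE-bla cells, seeded at 4,000 per well and rested 5 h at 37 C/5% CO2, received compounds in DMSO for 16 h at 37 C. CellTiter-Glo was then added, and luminescence was read after 30 min at room temperature to gauge cytotoxicity.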

[4] = qHTS assay for small molecules that induce genotoxicity in human embryonic kidney cells expressing luciferase-tagged ATAD5 - cell viability (AID 651634; calls by dose curve; note: nearly all actives have a fitted effect of over 25% in size; note: potency is the fitted concentration of half-maximal effect)
Summary of the method: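 Cytotoxicity counter-readout: after 15.5 hr compound treatment at 37C, live-cell protease activity in ATAD5-luciferase HEK293T cells measured by CellTiter-Fluor fluorescence, 30 min development at 37C.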

[5] = qHTS assay for small molecule disruptors of the mitochondrial membrane potential - cell viability (AID 720634; calls by dose curve;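 note: human HepG2 liver cancer cells; series mostly up to about 83 µM; nearly all actives have a fitted effect of over 20% in size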)
Summary of the method: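 Cytotoxicity was quantified from ATP content by CellTiter-Glo luminescence in the same wells as the MMP dye read-out. HepG2 (2,000 cells/well) were plated overnight and exposed to compounds for 1 hr at 37 C.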

[6] = qHTS assay for small molecule disruptors of the mitochondrial membrane potential (AID 720635); note: potency is the fitted concentration of half-maximal effect
Summary of the method: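 HepG2 cells (2,000/well) attached overnight at 37C, then took compound for 1 hr at 37C, 5% CO2. Mito-MPS dye was added for 30 min; fluorescence was read at 490/535 nm (monomers) and 540/590 nm (aggregates).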

[7] = qHTS assay to test for compound auto fluorescence at 590 nm (red) in HepG2 cells (AID 720674)
Summary of the method: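 Rose Bengal sodium served as the red fluorophore standard. HepG2 monolayers (overnight attachment, MEM with 10% FBS) were exposed to test compounds for 1 hr at 37 C and read at Ex 540/Em 590 nm.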

[8] = qHTS assay to test for compound auto fluorescence at 535 nm (green) in HepG2 cells (AID 720675)
[9] = qHTS assay to test for compound auto fluorescence at 460 nm (blue) in HEK293 cells (AID 720678)
Summary of the method: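 Cells were seeded and left to adhere for 4-5 hr at 37C. Compounds were then pin-transferred. After an overnight incubation at 37C under 5% CO2, intrinsic fluorescence at 405/460 nm was measured and referenced to triamterene.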

[10] = qHTS assay to test for compound auto fluorescence at 590 nm (red) in HEK293 cells (AID 720679)
Summary of the method: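 Each well held 2,000 HEK293 cells in medium containing 10% dialyzed FBS. Following 4-5 hr attachment at 37C, 23 nL test compound or DMSO was added; plates sat overnight, and red fluorescence (540/590nm) was recorded.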

[11] = qHTS assay to test for compound auto fluorescence at 535 nm (green) in HEK293 cells (AID 720680)
[12] = qHTS assay to test for compound auto fluorescence at 460 nm (blue) in HEK293 cell free culture (AID 720681)
Summary of the method: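 Test compounds were pinned into cell-free culture medium (DMEM with 10% FBS) and fluorescence was read directly at Ex/Em 405/460 nm. Signals were expressed as fluorescence equivalents of triamterene, with DMSO vehicle as control.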

[13] = qHTS assay to test for compound auto fluorescence at 535 nm (green) in HEK293 cell free culture (AID 720682)
Summary of the method: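 Using fluorescein as calibrant, autofluorescence was quantified at 485/535 nm in cell-free DMEM containing 10% FBS after pintool addition of compound or vehicle.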

[14] = qHTS assay to test for compound auto fluorescence at 590 nm (red) in HepG2 cell free culture (AID 720684)
Summary of the method: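 Readout: intrinsic compound fluorescence at 590 nm emission after 540 nm excitation, scaled to Rose Bengal sodium. Matrix was cell-free MEM with 10% FBS; DMSO vehicle wells served as control.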

[15] = qHTS assay to test for compound auto fluorescence at 460 nm (blue) in HepG2 cell free culture (AID 720685)
Summary of the method: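 Cell-free plates of MEM plus 10% FBS received 23 nL compound or DMSO vehicle; blue-channel (405/460 nm) intensity scored against triamterene as reference fluorophore.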

[16] = qHTS assay to test for compound auto fluorescence at 535 nm (green) in HepG2 cell free culture (AID 720686)
[17] = qHTS assay to test for compound auto fluorescence at 460 nm (blue) in HepG2 cells (AID 720687)
Summary of the method: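 Cells (2,000/well in MEM with 10% FBS) attached overnight at 37 C, then were exposed to compound or DMSO for 1 hr at 37 C, 5% CO2. Fluorescence read at Ex/Em 405/460 nm, expressed as triamterene-equivalent signal.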

[18] = target: Glucocorticoid receptor (Homo sapiens) (UniProt P04150); assay: qHTS assay to identify small molecule agonists of the glucocorticoid receptor (GR) signaling pathway (AID 720691; active = well fitted activation curve with a large enough effect in the signal ratio in the repeat runs, not every such curve was filed as active; the % refers to the signal ratio)
Sequence of Glucocorticoid receptor (Homo sapiens) (P04150 whole entry, looked up): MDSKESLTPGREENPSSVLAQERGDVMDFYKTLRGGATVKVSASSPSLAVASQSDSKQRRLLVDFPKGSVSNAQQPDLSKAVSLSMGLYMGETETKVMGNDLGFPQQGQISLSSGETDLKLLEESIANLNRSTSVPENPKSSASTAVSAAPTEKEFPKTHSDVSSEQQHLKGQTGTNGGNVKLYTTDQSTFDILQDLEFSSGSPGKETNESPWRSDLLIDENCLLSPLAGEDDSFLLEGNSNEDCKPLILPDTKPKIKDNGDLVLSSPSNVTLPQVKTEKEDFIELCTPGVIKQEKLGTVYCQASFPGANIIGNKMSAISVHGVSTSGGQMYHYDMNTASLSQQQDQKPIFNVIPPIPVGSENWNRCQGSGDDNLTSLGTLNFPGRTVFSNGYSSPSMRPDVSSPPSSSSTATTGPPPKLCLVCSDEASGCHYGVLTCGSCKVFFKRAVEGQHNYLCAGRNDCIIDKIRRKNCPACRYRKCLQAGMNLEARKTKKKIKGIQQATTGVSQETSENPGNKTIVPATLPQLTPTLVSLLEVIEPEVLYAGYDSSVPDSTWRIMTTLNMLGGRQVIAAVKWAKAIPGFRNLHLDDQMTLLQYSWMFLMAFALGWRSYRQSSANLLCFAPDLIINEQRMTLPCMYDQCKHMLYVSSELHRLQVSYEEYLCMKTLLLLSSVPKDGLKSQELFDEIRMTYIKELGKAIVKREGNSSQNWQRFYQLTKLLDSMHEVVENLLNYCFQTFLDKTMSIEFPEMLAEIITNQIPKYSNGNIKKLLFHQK
Summary of the method: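 Agonist-mode qHTS in HeLa cells stably expressing a glucocorticoid-response-element beta-lactamase reporter. Fluorescence intensity read with FRET substrate (2 h, room temperature) after 18 h compound treatment at 37 C.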

[19] = target: Glucocorticoid receptor (Homo sapiens) (UniProt P04150); assay: qHTS assay to identify small molecule antagonists of the glucocorticoid receptor (GR) signaling pathway (AID 720692; active = well fitted inhibition curve with a large enough effect in the signal ratio in the repeat runs, not every such curve was filed as active; the % refers to the signal ratio)
Summary of the method: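 Inhibition of dexamethasone-driven (5 nM final) beta-lactamase expression was measured in GRE-reporter HeLa cells over 18 h at 37C. Fluorescence was read after 2 h with the B/G FRET substrate at room temperature.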

[20] = qHTS assay to test for compound auto fluorescence at 590 nm (red) in HEK293 cell free culture (AID 720683)
Summary of the method: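 Tox21 10K library compounds were pinned into cell-free DMEM with 10% FBS and fluorescence was read at excitation 540 nm. Activity is expressed as Rose Bengal sodium equivalency.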

Row | SMILES | Potency [1] | Potency [2] | Potency [3] | Potency [4] | Potency [5] | Potency [6] | Potency [7] | Potency [8] | outcome [9] | Potency [10] | Potency [11] | Potency [12] | Potency [13] | Potency [14] | Potency [15] | Potency [16] | Potency [17] | Potency [18] | Potency [19] | Potency [20]
1 | CC(C)(C)c1cccc(C(C)(C)C)c1O | inactive | inactive | inactive | inactive | inactive | 16.8 µM (active) and 15.4 µM (active) | inactive | inactive | inactive | inactive | inactive | inactive | inactive | inactive | inactive | inactive | inactive | inactive | inactive | 
2 | [O-]/[N+](=N\O)c1ccccc1 | inactive | inactive | inactive | inactive | inactive | inactive | inactive | inactive | inactive | inactive | inactive | inactive | inactive | inactive | inactive | inactive | inactive |  |  | inactive
3 | Nc1ccc(N)c(Cl)c1 | inactive | inactive | inactive | inactive | inactive | 3.85 µM (active) and 27.3 µM (active) | inactive | inactive | inactive | inactive | inactive | inactive | inactive | inactive | inactive |  | inactive | inactive | inactive | 
4 | Nc1cc([N+](=O)[O-])ccc1C(=O)O | inactive | inactive | inactive | inactive | inactive | 38.6 µM (active) | inactive | inactive | inactive | inactive | inactive | inactive | inactive | inactive | inactive | inactive | inactive |  |  | 
5 | NCCOCCO | inactive | inactive | inactive | inactive | inactive | inactive | inactive | inactive | inactive | inactive | inactive | inactive | inactive | inactive | inactive | inactive | inactive | inactive | inactive | inactive
6 | O=C(O)c1cc(=O)[nH]c(=O)[nH]1 | inactive | inactive | inactive | inactive | inactive | inactive | inactive | inactive | inactive | inactive | inactive | inactive | inactive | inactive | inactive | inactive | inactive | inactive | inactive | inactive
7 | CNC[C@H](O)c1ccc(O)c(O)c1 | inactive | inactive | inactive | inactive | inactive | inactive | inactive | inactive | inactive | inactive | inactive | inactive | inactive | inactive | inactive | inactive | inactive |  |  | 
8 | C=C[C@@]1(C)CC(=O)[C@]2(O)[C@@]3(C)[C@@H](O)CCC(C)(C)[C@@H]3[C@H](O)[C@H](OC(C)=O)[C@@]2(C)O1 | inactive | 266 nM (active) and 122 nM (active) | inactive | inactive | inactive | 26.6 µM (active) | inactive | inactive | inactive | inactive | inactive | inactive | inactive | inactive | inactive |  | inactive | inactive |  | inactive
9 | Nc1ccc(O)c(N)c1 | inactive | inactive | inactive | 54.1 µM (active) and 61.1 µM (active) | inactive | 10.8 µM (active) and 4.86 µM (active) | inactive | inactive | inactive | inactive | inactive | inactive | inactive | inactive | inactive | inactive | inactive | inactive |  | inactive
10 | C=CCCCCCCCCCC | inactive | inactive | inactive |  | inactive | inactive | inactive | inactive | inactive | inactive | inactive | inactive | inactive | inactive | inactive | inactive | inactive | inactive | inactive | 
11 | O=C1CCc2ccccc2O1 | inactive | inactive | inactive |  | inactive | inactive | inactive | inactive | inactive | inactive | inactive | inactive | inactive | inactive | inactive | inactive | inactive | inactive | inactive | inactive
12 | CCCCCCCCCCC(CO)CCCCCCCC (stereo not drawn) | inactive | inactive | inactive |  | inactive | inactive | inactive | inactive | inactive | inactive | inactive | inactive | inactive | inactive | inactive | inactive | inactive | inactive | inactive | 
13 | CCCCCC=O | inactive | inactive | inactive | inactive | inactive |  | inactive | inactive | inactive | inactive | inactive | inactive | inactive | inactive | inactive |  | inactive |  |  | inactive
14 | COC(=O)CC(=O)OC | inactive | inactive | inactive |  | inactive | inactive | inactive | inactive | inactive | inactive | inactive | inactive | inactive | inactive | inactive | inactive | inactive | inactive | inactive | inactive
15 | CN1CCOCC1 | inactive |  | inactive |  | inactive | inactive | inactive | inactive | inactive | inactive | inactive | inactive | inactive | inactive | inactive | inactive | inactive | inactive | inactive | 
